The values that follow come from PubChem BioAssay (NCI).

Assay [1] in a line: NCI Yeast Anticancer Drug Screen. Data for the rad50 strain (AID 155).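 Also: 0% = growth of vehicle-only cultures of the same strain.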 Conditions: S. cerevisiae rad50 strain growth inhibition, active compounds read high. An outline of the steps:
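A DNA repair-deficient yeast mutant serves as the test organism; compound-induced growth inhibition is calculated against vehicle-treated cells.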

Assay [2] can be described thus: NCI Yeast Anticancer Drug Screen. Data for the mec2-1 strain (AID 157). Conditions: S. cerevisiae mec2-1 strain, active compounds read high. The method in brief: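 Strain: mec2-1 (DNA repair/cell cycle alteration). Compound exposure, then growth measured; inhibition expressed relative to vehicle.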
Assay [3] can be described thus: NCI Yeast Anticancer Drug Screen. Data for the sgs1 mgt1 strain (AID 161).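 Also: 0% = growth of cultures given vehicle only.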 Conditions: S. cerevisiae sgs1 mgt1 strain, active compounds read high. An outline of the steps: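 Read-out: growth inhibition vs vehicle controls. Cells: mutant yeast strain deficient in DNA damage repair.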
The nature of assay [4]: NCI Yeast Anticancer Drug Screen. Data for the cln2 rad14 strain (AID 165).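 Also: 0% = growth equal to vehicle treated cultures.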 Conditions: S. cerevisiae cln2 rad14 strain, active compounds read high. An outline of the steps: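 Compounds are applied to the cln2 rad14 yeast strain, and growth is then compared with that of vehicle-treated cultures to give inhibition.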
Assay [5] can be described thus: NCI Yeast Anticancer Drug Screen. Data for the bub3 strain (AID 167). Conditions: S. cerevisiae bub3 mutant strain, active compounds read high. An outline of the steps:
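Inhibition values come from growth of compound-treated mutant yeast normalised to vehicle-treated controls.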

The nature of assay [6]: NCI Yeast Anticancer Drug Screen. Data for the mlh1 rad18 strain (AID 175). The conditions noted are these: S. cerevisiae mlh1 rad18 strain growth inhibition, active compounds read high. An outline of the steps:
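Read-out is yeast growth inhibition, calculated against vehicle-only controls. The compound was applied to a strain engineered with DNA damage repair alterations.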

Where [7] appears, read: at 5.0 µM (retest, dose inferred, filed as 0.5).
The mark [8] stands for this setting: at 50.0 µM (retest, dose inferred, filed as 5.0).

The structures appear in SMILES notation. This is part of a sample that, as a whole, favours compounds with a hit. Of some 79,000 tested, about 15% had one in any assay. Values without a mark were called inactive. Activity calls are given as the source filed them. Rule as the data show it: active = growth inhibition above about 70%; inactive = the rest. Where a SMILES comes first, the peptide text is derived from it. The star is where a group is joined. Boc = CC(C)(C)OC(=O)*; OBn = c1ccc(CO*)cc1; Bn = c1ccc(C*)cc1

Consider `CCCCN(CCCC)CCCCNc1ccc(C)c2sc3ccccc3c(=O)c12`, for which the growth inhibition in assay [1] (setting [7]) was 36%; in assay [1] (setting [8]), 99% (active); in assay [1] (at 50.0 µM), 98.7% (active); in assay [2] (setting [7]), 23%; in assay [2] (setting [8]) it was 98% (active); in assay [2] (at 50.0 µM) it was 99.2% (active). Besides, the growth inhibition in assay [3] (setting [7]) is 83% (active); in assay [3] (setting [8]), 98% (active); in assay [3] (at 50.0 µM), 98.8% (active); in assay [4] (setting [7]), 18%; in assay [4] (setting [8]) it was 98% (active); in assay [4] (at 50.0 µM), 98.3% (active). For the same molecule, the growth inhibition was 50% in assay [5] (setting [7]); 98% (active) in assay [5] (setting [8]); 98.8% (active) in assay [5] (at 50.0 µM); 65% in assay [6] (setting [7]); 98% (active) in assay [6] (setting [8]); 99.2% (active) in assay [6] (at 50.0 µM).
For the molecule `O=C1CCSC(=S)N1c1ccc(N=Nc2ccccc2)cc1`, the growth inhibition in assay [1] (setting [7]) was 57%; in assay [1] (setting [8]), 94% (active); in assay [1] (at 50.0 µM), 75.4% (active); in assay [2] (setting [7]) it was 9%; in assay [2] (setting [8]), 91% (active); in assay [2] (at 50.0 µM), 97.6% (active). The growth inhibition is 20% in assay [3] (setting [7]); 94% (active) in assay [3] (setting [8]); 97.2% (active) in assay [3] (at 50.0 µM); 11% in assay [4] (setting [7]); 13% in assay [4] (setting [8]); 84% (active) in assay [4] (at 50.0 µM). For the same molecule, the growth inhibition in assay [5] (setting [7]) was 0%; in assay [5] (setting [8]) it was 4%; in assay [5] (at 50.0 µM), 93.5% (active); in assay [6] (setting [7]), 18%; in assay [6] (setting [8]), 94% (active); in assay [6] (at 50.0 µM) it was 94.5% (active).
Take `Nc1ccc(Sc2c3ccccc3nc3ccccc23)cc1`: the growth inhibition was 19% in assay [1] (setting [7]); 59% in assay [1] (setting [8]); 80.8% (active) in assay [1] (at 50.0 µM); 16% in assay [2] (setting [7]); 34% in assay [2] (setting [8]); 63.3% in assay [2] (at 50.0 µM). Moreover, the growth inhibition in assay [3] (setting [7]) was 22%; in assay [3] (setting [8]), 98% (active); in assay [3] (at 50.0 µM) it was 87.2% (active); in assay [4] (setting [7]), 19%; in assay [4] (setting [8]) it was 96% (active); in assay [4] (at 50.0 µM), 71.8% (active). The growth inhibition in assay [5] (setting [7]) is 24%; in assay [5] (setting [8]), 98% (active); in assay [5] (at 50.0 µM) it was 85% (active); in assay [6] (setting [7]), 18%; in assay [6] (setting [8]), 48%; in assay [6] (at 50.0 µM) it was 60.1%.
In the case of `Nc1ccc2c(SCCSc3c4ccccc4nc4cc(N)ccc34)c3ccccc3nc2c1`, the growth inhibition in assay [1] (setting [7]) is 25%; in assay [1] (setting [8]) it was 81% (active); in assay [1] (at 50.0 µM), 56%; in assay [2] (setting [7]) it was 20%; in assay [2] (setting [8]), 62%; in assay [2] (at 50.0 µM), 33%. Besides, the growth inhibition in assay [3] (setting [7]) was 28%; in assay [3] (setting [8]), 76% (active); in assay [3] (at 50.0 µM), 52.6%; in assay [4] (setting [7]), 6%; in assay [4] (setting [8]), 28%; in assay [4] (at 50.0 µM) it was -8.65%. The growth inhibition in assay [5] (setting [7]) was 1%; in assay [5] (setting [8]), -14%; in assay [5] (at 50.0 µM), -6.05%; in assay [6] (setting [7]), 23%; in assay [6] (setting [8]), 46%; in assay [6] (at 50.0 µM) it was 29.9%.
For `NC1=CC(=O)c2ccccc2C1=O`, the growth inhibition in assay [1] (setting [7]) was 18%; in assay [1] (setting [8]), 84% (active); in assay [1] (at 50.0 µM) it was 94.5% (active); in assay [2] (setting [7]), 1%; in assay [2] (setting [8]), 48%; in assay [2] (at 50.0 µM), 62.3%. In addition, the growth inhibition in assay [3] (setting [7]) was 26%; in assay [3] (setting [8]), 57%; in assay [3] (at 50.0 µM), 85.2% (active); in assay [4] (setting [7]), 9%; in assay [4] (setting [8]), 33%; in assay [4] (at 50.0 µM) it was -1.65%. Further, the growth inhibition was 42% in assay [5] (setting [7]); 93% (active) in assay [5] (setting [8]); 93.8% (active) in assay [5] (at 50.0 µM); 31% in assay [6] (setting [7]); 84% (active) in assay [6] (setting [8]); 95.5% (active) in assay [6] (at 50.0 µM).
`CC(C)CC(NC(=O)C(Cc1ccccc1)NC(=O)C(COCc1ccccc1)NC(=O)OC(C)(C)C)C(=O)OCc1ccccc1` (stereo not drawn) (Boc-Ser(Bn)-Phe-Leu-OBn; configuration not given here): the growth inhibition in assay [1] (setting [7]) is 16%; in assay [1] (setting [8]) it was 13%; in assay [1] (at 50.0 µM), 16.8%; in assay [2] (setting [7]), 22%; in assay [2] (setting [8]), 15%; in assay [2] (at 50.0 µM), 2.6%. Further, the growth inhibition in assay [3] (setting [7]) is -15%; in assay [3] (setting [8]), -29%; in assay [3] (at 50.0 µM) it was 17.2%; in assay [4] (setting [7]), -3%; in assay [4] (setting [8]), 7%; in assay [4] (at 50.0 µM) it was 16.2%. In addition, the growth inhibition in assay [5] (setting [7]) was -4%; in assay [5] (setting [8]) it was -7%; in assay [5] (at 50.0 µM) it was 25.4%; in assay [6] (setting [7]), 26%; in assay [6] (setting [8]) it was 15%; in assay [6] (at 50.0 µM), 24.3%.
For `Cc1ccc(N=C(N)NN=C(c2ccc(Cl)cc2)c2ccc(Cl)cc2)cc1`, the growth inhibition is 10% in assay [1] (setting [7]); 67% in assay [1] (setting [8]); 65.7% in assay [1] (at 50.0 µM); 4% in assay [2] (setting [7]); 38% in assay [2] (setting [8]); 98.5% (active) in assay [2] (at 50.0 µM). Besides, the growth inhibition was 7% in assay [3] (setting [7]); 35% in assay [3] (setting [8]); 57.6% in assay [3] (at 50.0 µM); 8% in assay [4] (setting [7]); 22% in assay [4] (setting [8]); 98% (active) in assay [4] (at 50.0 µM). Also, the growth inhibition in assay [5] (setting [7]) is 6%; in assay [5] (setting [8]) it was 24%; in assay [5] (at 50.0 µM), 97.2% (active); in assay [6] (setting [7]), 5%; in assay [6] (setting [8]), 38%; in assay [6] (at 50.0 µM), 50.3%.
Consider `CCCCN(CCCC)CCC(O)(c1ccc(OC)c2ccccc12)C(O)(CCN(CCCC)CCCC)c1ccc(OC)c2ccccc12` (stereo not given), for which the growth inhibition in assay [1] (setting [7]) is 43%; in assay [1] (setting [8]) it was 99% (active); in assay [1] (at 50.0 µM) it was 99.2% (active); in assay [2] (setting [7]), -2%; in assay [2] (setting [8]) it was 100% (active); in assay [2] (at 50.0 µM), 99.7% (active). Besides, the growth inhibition in assay [3] (setting [7]) is 60%; in assay [3] (setting [8]), 99% (active); in assay [3] (at 50.0 µM), 99.6% (active); in assay [4] (setting [7]) it was 35%; in assay [4] (setting [8]), 99% (active); in assay [4] (at 50.0 µM) it was 98.9% (active). Moreover, the growth inhibition in assay [5] (setting [7]) was 39%; in assay [5] (setting [8]) it was 99% (active); in assay [5] (at 50.0 µM), 99.2% (active); in assay [6] (setting [7]), 52%; in assay [6] (setting [8]) it was 99% (active); in assay [6] (at 50.0 µM), 97.5% (active).
On to `OCCCNc1nc2ccc(Cl)cc2c2ccccc12`, for which the growth inhibition in assay [1] (setting [7]) was 7%; in assay [1] (setting [8]), 5%; in assay [1] (at 50.0 µM), 23.6%; in assay [2] (setting [7]), 2%; in assay [2] (setting [8]) it was 2%; in assay [2] (at 50.0 µM) it was 12.4%. The growth inhibition in assay [3] (setting [7]) was 6%; in assay [3] (setting [8]), 3%; in assay [3] (at 50.0 µM), 25.7%; in assay [4] (setting [7]), 5%; in assay [4] (setting [8]), 1%; in assay [4] (at 50.0 µM), 2.7%. For the same molecule, the growth inhibition in assay [5] (setting [7]) is -3%; in assay [5] (setting [8]), -4%; in assay [5] (at 50.0 µM), 23.8%; in assay [6] (setting [7]), -1%; in assay [6] (setting [8]), 5%; in assay [6] (at 50.0 µM), 70.5% (active).
On to `CCOC(=O)c1c(I)[nH]c(I)c1C`, for which the growth inhibition in assay [1] (setting [7]) is -1%; in assay [1] (setting [8]), 11%; in assay [1] (at 50.0 µM), 30.3%; in assay [2] (setting [7]), 0%; in assay [2] (setting [8]), 5%; in assay [2] (at 50.0 µM) it was 10.2%. The growth inhibition in assay [3] (setting [7]) is -1%; in assay [3] (setting [8]), 14%; in assay [3] (at 50.0 µM), 22.2%; in assay [4] (setting [7]), -1%; in assay [4] (setting [8]) it was 3%; in assay [4] (at 50.0 µM) it was 10.6%. In addition, the growth inhibition in assay [5] (setting [7]) is 4%; in assay [5] (setting [8]), 3%; in assay [5] (at 50.0 µM) it was 38.5%; in assay [6] (setting [7]), 2%; in assay [6] (setting [8]), 9%; in assay [6] (at 50.0 µM), 42.3%.
